TDP1 block – inhibitors of human tyrosyl-DNA phosphodiesterase TDP1 | recombinant TDP1, AlphaScreen DNA substrate cleavage | Potency, µM (titrated, usually from 130 µM), for the others: top-dose activity change, negative = inhibition, actives largely listed as inhibitors | actives 0.28% (n = 350,000) | AID 485290; also: nearly all actives have a fitted effect of over 40% in size
Target sequence (Q9NUW8 whole entry, looked up): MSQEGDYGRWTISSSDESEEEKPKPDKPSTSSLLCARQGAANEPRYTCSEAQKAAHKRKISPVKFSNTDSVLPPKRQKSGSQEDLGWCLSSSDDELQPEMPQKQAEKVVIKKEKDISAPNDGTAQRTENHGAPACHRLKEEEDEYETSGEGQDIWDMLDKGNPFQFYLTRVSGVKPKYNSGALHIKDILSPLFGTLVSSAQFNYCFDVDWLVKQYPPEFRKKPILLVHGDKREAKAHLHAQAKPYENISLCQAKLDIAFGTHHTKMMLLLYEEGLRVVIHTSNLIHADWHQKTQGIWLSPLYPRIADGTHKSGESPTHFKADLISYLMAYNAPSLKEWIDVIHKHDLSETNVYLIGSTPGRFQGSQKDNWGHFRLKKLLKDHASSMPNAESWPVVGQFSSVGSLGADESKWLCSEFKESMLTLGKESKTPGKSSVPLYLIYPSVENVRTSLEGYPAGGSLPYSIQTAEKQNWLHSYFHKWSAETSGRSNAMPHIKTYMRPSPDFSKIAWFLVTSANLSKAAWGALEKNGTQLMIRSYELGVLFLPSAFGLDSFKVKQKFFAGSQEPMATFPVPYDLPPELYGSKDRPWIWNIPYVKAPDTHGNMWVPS
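Recombinant E. coli-expressed Tdp1 (1 nM) preincubated with compound 15 min at RT, then 5'-biotin/3'-phosphotyrosine-FITC DNA substrate (15 nM) added for 5 min. AlphaScreen beads (10 ug/ml) added, 10 min RT; tyrosine-FITC cleavage read as signal loss.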
VP16 counter – inhibits Gal4-VP16 luciferase reporter, ROR gamma counter-screen; AID 2546; Potency, µM (doses to about 53.6 µM), for inactives: at the highest dose activity, negative = inhibition, most hits filed as inhibitors; Drosophila S2 Gal4-VP16 UAS-luciferase, luminescence, 20 h; actives 3.5% (n = 310,000);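 also: Gal4-VP16 expression switched on by copper sulfate through the metallothionein promoter; nearly all actives have a fitted effect of over 50% in size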
TDP1 cell CPT – growth inhibition of DT40 Tdp1-/-;hTDP1 cells with camptothecin (screen for TDP1 inhibitors); AID 686979; chicken DT40 Tdp1-/-;hTDP1 cells + 20 nM CPT, ATP luminescence, 48 h; actives 12% (n = 420,000); Potency, µM (doses to about 46.2 µM), for inactives: top-dose activity change, negative = growth inhibition, most hits filed as inhibitors; also: nearly all actives have a fitted effect of over 55% in size
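Cell growth measured by CellTiter-Glo luminescence after a minimum 48 h, 37 C compound exposure with 20 nM CPT in Tdp1-knockout DT40 cells stably expressing hTDP1, seeded 400/well; qHTS titration format.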
RORgamma inh – blocks mouse ROR gamma transcriptional activity; P51450; Drosophila S2 Gal4-RORgamma UAS-luciferase reporter, 20 h; Potency, µM (highest dose often 53.6 µM), for the others: at the highest dose activity change, negative = inhibition, hits mostly inhibitors; actives 5.4% (n = 310,000); also: nearly all actives have a fitted effect of over 60% in size
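Compounds are pin-transferred onto Drosophila Schneider cells expressing a copper-inducible Gal4–ROR gamma transactivation domain fusion. After 1 hr, copper sulfate is added to 700 uM final; luciferase is read 20 hr later.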
DT40 TDP1 no CPT – qHTS for Inhibitors of human tyrosyl-DNA phosphodiesterase 1 (TDP1): qHTS in cells in absence of CPT; actives 15% (n = 420,000); DT40 Tdp1-/- hTDP1 cells, no CPT, ATP luminescence, 48 h; Potency, µM (series often up to 46.2 µM), for inactives: top-dose activity change, negative = growth inhibition, most hits filed as inhibitors; also: nearly all actives have a fitted effect of over 55% in size
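Growth of hTDP1-complemented DT40 Tdp1-knockout cells is measured by ATP luminescence after at least 48 hr compound exposure at 37 °C, with DMSO substituting for the 20 nM CPT used in the parallel screen.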
Starred values were filed as active, the others as inactive; ? = inconclusive; . = no result shown. Most compounds without a hit are left out; they make up all but 19% or so of the library. Calls follow the shape of the dose curve; as a rule, active = well fitted curve in the direction sought with a large enough effect; inconclusive = small, poorly fitted or top-dose-only effect, or another doubt; inactive = no such curve, though single readings can be large; an effect the other way counts as inactive or inconclusive. % is scaled to controls: 0 for no effect and ±100 for the full control effect; potency is read from the fitted curve at half-maximal effect.

SMILES	TDP1 block	VP16 counter	TDP1 cell CPT	RORgamma inh	DT40 TDP1 no CPT
COc1cc(OC)cc(C(=O)Nc2ccc(NC(=O)c3ccco3)c(C)c2)c1	11.2%	?	?	20.0%	?
COc1ccc(Cl)cc1NC(=S)NNC(=O)c1cccs1	4.8%	-27.9%	-10.1%	?	4.3%
O=C(O)c1ccccc1NC(=O)C(c1ccccc1)c1ccccc1	.	.	-5.0%	.	-12.0%
O=C1CC2(CCCCC2)Oc2ccc(F)cc21	.	.	-4.5%	.	-3.6%
FC(F)(F)c1ccccc1CN1CCN(C2CCCCCC2)CC1	-2.4%	2.7%	?	-18.4%	?
COc1ccccc1Nc1nnc(SCc2cc(=O)n3ccsc3n2)s1	-1.3%	-13.8%	?	13.1%	23.1µM*
Cc1cccc(C)c1NC(=S)/C(=C(\[O-])c1cccs1)[n+]1ccccc1	2.7%	20µM*	-18.7%	?	?
CCC(=O)N1CCCC1(C)C(=O)Nc1cc(OC)ccc1OC (configuration not stated)	.	.	8.8%	.	-11.0%
CCc1ccc(NC(=O)COC(=O)/C=C/c2ccco2)cc1	25.1µM*	.	?	.	?
Cc1cc(C)nc(-n2nc(C)cc2NC(=O)c2cccc(S(=O)(=O)N3CCCCC3)c2)n1	0.0%	-9.7%	.	?	.
CCN1C(=O)c2ccccc2Sc2ccc(C(=O)NCCCN(CC(C)C)CC(C)C)cc21	7.8%	-6.0%	14.6µM*	-3.5%	16.4µM*
N/C(Cn1cncn1)=N\NC(=O)c1ccc(Cl)cc1Cl	0.0%	?	-4.9%	?	-16.7%
CCC(=O)N/C(N)=N/c1nc2ccccc2o1	5.5%	?	?	12.6µM*	?
COCCCNc1nc(SCc2ccccc2)nc2sc3c(c12)CCC3	1.5%	-19.2%	?	11.2µM*	20.6µM*
O=C(O)Cn1c(O)c(C2=c3ccccc3=NC2=O)sc1=O	.	-18.2%	?	-1.1%	-11.8%
COc1ccc(C)cc1NC(=O)c1ccc(=O)n(Cc2ccccc2)c1	-10.4%	.	?	.	23.1µM*
Cc1ccc(CN2CCc3nnc(C(C)NC(=O)c4cc(F)ccc4F)n3CC2)o1 (configuration not stated)	.	.	11.5%	.	-8.1%
CCc1nnc2sc(-c3cc(-c4ccccc4)nc4ccccc34)nn12	0.0%	-4.2%	35.5µM*	9.0%	?
S=C(NCCCN1CCOCC1)N1CCN(c2cccc(Cl)c2)CC1	.	8.2%	?	0.5%	18.4µM*
CCOC(=O)N1CCN(C(=O)CCC(=O)c2ccc(OCC)cc2)CC1	0.3%	12.7%	8.1%	20.3%	-15.4%
Cc1ccc(NC(=O)c2sccc2C)cc1S(=O)(=O)N(C)C	0.6%	6.6%	-15.6%	32.9%	?
Cc1ccc(NC(=O)C2CCN(S(=O)(=O)c3cccc4nsnc34)CC2)cc1F	-2.3%	.	?	.	-26.4%
O=C(Cc1ccccc1[N+](=O)[O-])Nc1nccs1	0.6%	-5.0%	8.2µM*	9.4%	?
S=C(Nc1ccc2[nH]ccc2c1)NC1CCCCC1	5.1%	-16.0%	-11.5%	11.2µM*	-10.6%
Cc1nn(CCCC(=O)Nc2nccs2)c(C)c1[N+](=O)[O-]	3.7%	1.2%	-19.6%	-20.4%	-4.6%
SMILES	TDP1 block	VP16 counter	TDP1 cell CPT	RORgamma inh	DT40 TDP1 no CPT
CCCNC(=O)CCc1nnc2ccc(N3CCC(C)CC3)nn12	.	0.2%	-14.5%	12.7%	0.1%
Cc1cccc(NC(=O)c2nc[nH]c2C(=O)N[C@@H](C)CO)c1	.	.	1.0%	.	-20.7%
CN(Cc1ccccc1)C(=O)CN(C)S(=O)(=O)c1ccc(F)cc1	.	27.2%	-6.8%	19.2%	19.5%
COc1cc2c(cc1OC)-c1cc(N3CCc4ccccc43)nc(=O)n1CC2	0.0%	-7.8%	?	-0.5%	?
COc1ccc(C2=NS(=O)(=O)N(C)C(C(=O)NC3CCCCC3)=C2)cc1	.	-3.2%	-27.9%	-3.0%	6.51µM*
CCOc1ccc(NC(=O)c2cn(-c3ccc(OCC)cc3)c(=O)c3cc(OC)c(OC)cc23)cc1	0.9%	-6.1%	-9.1%	24.0%	-3.0%
COc1ccc(-c2csc(C(C)(NC(C)=O)c3ccc(OC)cc3)n2)cc1 (configuration not stated)	.	.	16.4µM*	.	?
CCS(=O)(=O)C1=NN2C(=N)/C(=C\c3ccc(OS(=O)(=O)c4ccccc4)c(OC)c3)C(=O)N=C2S1	-16.7%	-5.0%	.	2.8%	.
CCC(C)NC(=O)COCc1cc(-c2ccc3c(c2)OCO3)on1 (configuration not stated)	.	-0.8%	3.0%	17.5%	-5.1%
COC(=O)c1[nH]c2ccc(Cl)cc2c1NC(=O)CN1CCc2cc(OC)c(OC)cc2C1	9.5%	?	?	10.2%	20.6µM*
C[C@H](CO)N1C[C@H](C)[C@H](CN(C)C)Oc2ccc(NS(=O)(=O)c3ccc(F)cc3)cc2CC1=O	0.9%	.	-24.8%	.	3.9%
O=C(Oc1ccc(/C=N/Nc2nc(N3CCCCC3)nc(N3CCCCC3)n2)cc1)c1ccco1	3.6%	2.0%	?	-19.5%	16.4µM*
Clc1ccc2c(c1)N=C(N1CCNCC1)c1ccccc1N2	11.0%	5.4%	13µM*	12.2%	9.2µM*
COc1ccccc1C1C=C(c2ccc(C)cc2)Nc2nnnn21 (configuration not stated)	6.2%	-4.7%	18.4µM*	10.3%	20.6µM*
NC(N)=NCCCS(=O)(=O)Nc1ccc(Nc2c3ccccc3nc3cc([N+](=O)[O-])ccc23)cc1	.	.	9.2µM*	.	16.4µM*
CCC1CCCCN1C(=O)COc1ccc(F)cc1 (configuration not stated)	0.0%	0.9%	-12.4%	-2.2%	-0.7%
Cc1ccc(NC(=O)CN2CCN(S(=O)(=O)c3ccc(F)cc3)CC2)cc1C	-0.5%	.	?	.	-28.3%
O=c1[nH]c(Cc2ccccn2)nc2scc(-c3ccccc3Cl)c12	9.6%	11.2µM*	7.6%	6.31µM*	?
O=C(/C=C/c1cn(-c2ccccc2)nc1-c1cccnc1)NCCN1CCOCC1	0.0%	4.0%	-25.5%	28.6%	?
COc1ccc(CNC(=O)c2cc3cccc4c3n2CC(C)S4)c(OC)c1 (configuration not stated)	0.0%	.	9.2µM*	.	5.17µM*
